Reference: PubChem BioAssay (Tox21)
Results filed as inconclusive are left out. Where a structure was tested more than once in an assay, its records may differ in their call. Calls of active or inactive are those of the source. Unless noted, the call rests on the fitted dose curve; in most records, active means well fitted curve in the direction sought with a large enough effect in the repeat runs; inconclusive means weak or mixed curves; inactive means no such curve, though single readings can be large; an effect the other way counts as inactive or inconclusive.

Assays:
[1] = qHTS assay for small molecule agonists of the p53 signaling pathway (AID 651631; calls by dose curve; further: nearly all actives have a fitted effect of over 15% in size)
Procedure, shortened: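 Beta-lactamase reporter activity under p53 response elements was quantified in HCT-116 cells by FRET fluorescence, following 16 h incubation with test compounds at 37 °C and 2 h substrate development at room temperature.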

[2] = qHTS assay for small molecules that induce genotoxicity in human embryonic kidney cells expressing luciferase-tagged ATAD5 (AID 651632); further: nearly all actives have a fitted effect of over 15% in size
Procedure, shortened: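 DMSO vehicle served as the control. HEK293T reporter cells, 16 hr at 37C, then 30 min Amplite at room temperature; ATAD5 induction is measured as luciferase activity.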

[3] = qHTS assay for small molecule agonists of the p53 signaling pathway - cell viability (AID 651633; calls by dose curve;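 further: p53RE-bla HCT reporter cells with a stable beta-lactamase p53 reporter; series mostly up to about 83 µM; nearly all actives have a fitted effect of over 30% in size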)
Procedure, shortened: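 p53RE-bla cells, seeded at 4,000 per well and rested 5 h at 37 C/5% CO2, received compounds in DMSO for 16 h at 37 C. CellTiter-Glo was then added, and luminescence was read after 30 min at room temperature to gauge cytotoxicity.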

[4] = qHTS assay for small molecules that induce genotoxicity in human embryonic kidney cells expressing luciferase-tagged ATAD5 - cell viability (AID 651634; calls by dose curve; further: nearly all actives have a fitted effect of over 25% in size; further: potency means the concentration at half of the fitted maximal effect)
Procedure, shortened: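 Here HEK293T cells with the ATAD5 luciferase reporter are incubated with test compounds for 15.5 hr, and cytotoxicity is then gauged by measuring protease activity in live cells using fluorescence.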

[5] = qHTS assay for small molecule disruptors of the mitochondrial membrane potential - cell viability (AID 720634; calls by dose curve;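 further: human HepG2 liver cancer cells; series mostly up to about 83 µM; nearly all actives have a fitted effect of over 20% in size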)
Procedure, shortened: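 Viability of HepG2 cells is scored from ATP content by luminescence; cells are exposed to compound for 1 hr at 37 C and 5% CO2, then dosed with m-MPI dye before the CellTiter-Glo reagent.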

[6] = qHTS assay for small molecule disruptors of the mitochondrial membrane potential (AID 720635); further: potency means the concentration at half of the fitted maximal effect
Procedure, shortened: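 HepG2 cells (2,000/well) attached overnight at 37C, then took compound for 1 hr at 37C, 5% CO2. Mito-MPS dye was added for 30 min; fluorescence was read at 490/535 nm (monomers) and 540/590 nm (aggregates).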

[7] = qHTS assay to test for compound auto fluorescence at 590 nm (red) in HepG2 cells (AID 720674)
Procedure, shortened: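 Intrinsic compound fluorescence in the red window (Ex/Em 540/590 nm) is measured in attached HepG2 cells exposed for 1 hr, DMSO vehicle as baseline, benchmarked to Rose Bengal sodium.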

[8] = qHTS assay to test for compound auto fluorescence at 535 nm (green) in HepG2 cells (AID 720675)
[9] = qHTS assay to test for compound auto fluorescence at 460 nm (blue) in HEK293 cells (AID 720678)
Procedure, shortened: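 HEK293 cells (2,000 per well, medium with 10% dialyzed FBS) attached for 4-5 hr at 37C, then received compound and stood overnight at 37C, 5% CO2. Blue fluorescence was read at Ex/Em 405/460 nm and expressed relative to triamterene.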

[10] = qHTS assay to test for compound auto fluorescence at 590 nm (red) in HEK293 cells (AID 720679)
Procedure, shortened: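 HEK293 cells (2,000/well, medium with 10% dialyzed FBS) attached for 4-5 hr at 37C, received 23 nL compound and were incubated overnight at 37C, 5% CO2. Red fluorescence was then read at 540/590nm Ex/Em, referenced to Rose Bengal sodium.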
On the % scale 0 is the no-effect control and ±100 the full control effect.

CCCCCCCCCCCCCCCCCC#N
inactive: outcome [1] | outcome [2] | outcome [3] | Potency [4] | outcome [5] | Potency [6] | outcome [7] | outcome [8] | outcome [9] | outcome [10]

CC(=O)O[C@@H]1CC2CCC1(C)C2(C)C (stereo partly drawn)
inactive: outcome [1] | outcome [2] | outcome [3] | Potency [4] | outcome [5] | Potency [6] | outcome [8] | outcome [9] | outcome [10]

CC(CO)(CO)CO
inactive: outcome [1] | outcome [2] | outcome [3] | Potency [4] | outcome [5] | Potency [6] | outcome [7] | outcome [8] | outcome [9] | outcome [10]

N[C@@H](CSCCCO)C(=O)O
inactive: outcome [1] | outcome [2] | outcome [3] | Potency [4] | outcome [5] | Potency [6] | outcome [7] | outcome [8] | outcome [9] | outcome [10]

COS(=O)(=O)O
inactive: outcome [1] | outcome [2] | outcome [3] | Potency [4] | outcome [5] | Potency [6] | outcome [8] | outcome [9] | outcome [10]

Cc1ncc([N+](=O)[O-])n1CC(C)O (stereo not drawn)
inactive: outcome [1] | outcome [2] | outcome [3] | Potency [4] | outcome [5] | Potency [6] | outcome [7] | outcome [8] | outcome [9] | outcome [10]

CCCSSCCC
inactive: outcome [1] | outcome [2] | outcome [3] | Potency [4] | outcome [5] | Potency [6] | outcome [7] | outcome [8] | outcome [9] | outcome [10]

CC(C)=CCC/C(C)=C/COC=O
inactive: outcome [1] | outcome [2] | outcome [3] | Potency [4] | outcome [5] | Potency [6] | outcome [7] | outcome [8] | outcome [9] | outcome [10]

CC(C)Nc1ccccc1
inactive: outcome [1] | outcome [2] | outcome [3] | Potency [4] | outcome [5] | Potency [6] | outcome [8] | outcome [9] | outcome [10]

CCCCSCCCC
inactive: outcome [1] | outcome [2] | outcome [3] | Potency [4] | outcome [5] | Potency [6] | outcome [7] | outcome [8] | outcome [9] | outcome [10]

C[C@@H](O)C(=O)O
inactive: outcome [1] | outcome [2] | outcome [3] | Potency [4] | outcome [5] | outcome [7] | outcome [8] | outcome [9] | outcome [10]

O=S(=O)(O)c1ccc2c(N=Nc3ccc(S(=O)(=O)O)c4ccccc34)c(O)c(S(=O)(=O)O)cc2c1
inactive: outcome [1] | outcome [3] | activity, negative = cytotoxicity [4] -17.7% [at 8.08 µM] | outcome [5] | outcome [7] | outcome [8] | outcome [9] | outcome [10]
active: Potency [4] 13.3 µM

C=CC(=O)CCCCC
inactive: outcome [1] | outcome [2] | outcome [3] | Potency [4] | outcome [5] | outcome [8] | outcome [9] | outcome [10]

OCC1(CO)COCOC1
inactive: outcome [1] | outcome [2] | outcome [3] | Potency [4] | outcome [5] | outcome [8] | outcome [9] | outcome [10]

CC/C=C\CCOC(=O)c1ccccc1O
inactive: outcome [1] | outcome [2] | outcome [3] | Potency [4] | outcome [5] | outcome [7] | outcome [8] | outcome [9] | outcome [10]

NCc1ccc(S(N)(=O)=O)cc1
inactive: outcome [1] | outcome [2] | outcome [3] | Potency [4] | Potency [6] | fluorescence, % of fluorescein control [8] -0.119% [at 18.6 µM] | fluorescence, % of triamterene [9] 0.204% [at 18.6 µM] | fluorescence, % of fluorescent control [10] -0.0605% [at 18.6 µM]

CCC(=O)c1c(O)cc(O)cc1O
inactive: outcome [1] | outcome [2] | outcome [3] | Potency [4] | outcome [7] | outcome [8] | outcome [9] | outcome [10]
active: Potency [6] 11.9 µM

O=C1c2ccccc2C(=O)c2cc(Cl)ccc21
inactive: activation [1] -4.52% [at 8.3 µM] | activation [2] 2.88% [at 8.08 µM] | activity change, negative = cytotoxicity [3] -10.5% [at 8.08 µM] | activity, negative = cytotoxicity [4] 10.7% [at 8.08 µM] | activity change, negative = cytotoxicity [5] 3.06% [at 8.08 µM] | fluorescence, relative to Rose Bengal [7] -0.0283% [at 3.72 µM] | fluorescence, % of fluorescein control [8] -0.0348% [at 3.72 µM] | fluorescence, % of triamterene [9] -0.0543% [at 3.72 µM] | fluorescence, % of fluorescent control [10] -0.785% [at 3.72 µM]

CCCCCCCCCOC(=O)CCCCC(=O)OCCCCCCC
inactive: outcome [1] | outcome [2] | outcome [3] | Potency [4] | outcome [5] | outcome [7] | outcome [8] | outcome [9] | outcome [10]

CC(=O)c1cc(C)oc1C
inactive: outcome [1] | outcome [2] | outcome [3] | Potency [4] | outcome [7] | outcome [8] | outcome [9] | outcome [10]

CC1=C(C(=O)O)N2C(=O)[C@@H](NC(=O)[C@H](N)c3ccccc3)[C@H]2SC1
inactive: outcome [1] | outcome [2] | outcome [3] | Potency [4] | outcome [5] | outcome [8] | outcome [9] | outcome [10]

O=C(O)c1cc2ccccc2nc1C(=O)O
inactive: outcome [1] | outcome [2] | outcome [3] | Potency [4] | outcome [5] | outcome [7] | outcome [8] | outcome [9] | outcome [10]

CN(C)CCCCl
inactive: outcome [1] | outcome [2] | outcome [3] | Potency [4] | outcome [5] | Potency [6] | outcome [8] | outcome [9] | outcome [10]

O=C(O)CONC(=O)c1ccccc1
inactive: outcome [1] | outcome [2] | outcome [3] | Potency [4] | outcome [5] | outcome [7] | outcome [8] | outcome [9] | outcome [10]

CCCC(CC)c1ccccc1 (stereo not drawn)
inactive: outcome [1] | outcome [2] | outcome [3] | Potency [4] | outcome [7] | outcome [8] | outcome [9] | outcome [10]

CC(=O)CC(=O)Nc1ccc(C)cc1C
inactive: outcome [1] | outcome [2] | outcome [3] | Potency [4] | outcome [8] | outcome [9] | outcome [10]
